Measured values published in PubChem BioAssay AID1259415 (National Center for Advancing Translational Sciences (NCATS), 2018).
About 18,000 (4.4%) of roughly 410,000 compounds were called active. Inconclusive results (about 7%) are left out. Only a selection was taken, and actives are over-represented in it overall. Unmarked numbers belong to inactive results. Cut-off read from the data, not from the text of the source: active = activity change below about -60%; inconclusive = no clear call, values can overlap the other calls; inactive = above about -39%.

assay: qHTS Assay for inhibitors of the human cytomegalovirus (HCMV); settings: HFF cells, HCMV-luciferase reporter, 72 h; at 57.5 µM; active compounds read low
How it was run: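 Two-dose cell screen: HFF monolayers treated with compounds and infected with luciferase-expressing HCMV at 1 PFU/cell, 72 h at 37C, then lysed for luciferase measurement.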
% is set by controls: 0 for no effect and ±100 for the full control effect.

Structure (SMILES) | activity change, negative = inhibition
O=C(CN1CCSc2ccccc21)N1CCN(c2ccccc2)CC1 | -1.62%
COc1ccc(C(C)(O)c2nc(-c3cc(F)cc(F)c3)cs2)cc1 (stereo unspecified) | -96% (active)
CCc1ccc(NC(=O)CSc2nc3c([nH]c4ccccc43)c(=O)n2-c2cccc(OC)c2)cc1 | 20.7%
CCOC(=O)c1[nH]c2c(c1-c1ccccc1)C(=O)CC(c1ccc(Cl)cc1)C2 (stereo unspecified) | -60.6% (active)
CCOC(=O)C1CCCN(C(=O)c2ccc(C)c(F)c2)CC1 (stereo unspecified) | -2.4%
Cc1cc(C)n(CC(C)NCc2c(C(=O)N3CCOCC3)nc3c(C)cccn23)n1 (stereo unspecified) | 16%
CSCC[C@H](NC(=O)N1CCn2c1nc1ccccc12)C(=O)NC1CCCCC1 | -35.1%
NC(=O)C1CCN(C(=O)COc2cccc3cccnc23)CC1 | -88.1% (active)
COc1ccc2c(c1)c(=O)c(C(=O)c1ccccc1)cn2CC(=O)Nc1ccc2c(c1)OCCO2 | -4.48%
O=C(COc1ccc(Br)cc1)OCC(=O)c1ccc[nH]1 | 42.3%
CC(CNC(=O)c1nnc(Cc2cccc(F)c2)o1)c1ccccc1 (stereo unspecified) | -15.6%
CC1C(c2ccccc2)=[N+]([O-])C2(CCCC2)N1O (stereo unspecified) | 21.7%
COc1ccc(C2C(=O)N(C3CCCCCC3)CC(=O)N2CCc2ccc(Cl)cc2)cc1OC (stereo unspecified) | -12.5%
O=C(Nc1cc(C(F)(F)F)ccc1Cl)c1ccc2c(c1)CCN2S(=O)(=O)c1ccccc1 | -29.1%
Cc1cc(C)cc(OCC(=O)Nc2nc(-c3ccc(F)cc3)ns2)c1 | 150%
COC(=O)c1ccc(NC(=O)CSc2n[nH]c(-c3ccccc3)n2)cc1 | 16.1%
Cc1ccc(OCCn2c(CNc3ccccc3C)nc3ccccc32)cc1 | 38%
CCCOc1ccc(C(=O)C(CCC(CNCC)C(=O)c2ccc(OCCC)cc2)CNCC)cc1 (stereo unspecified) | -96.5% (active)
O=C(CSc1nc(C2CC2)nc2ccccc12)Nc1ccc2c(c1)OCCO2 | -71.4% (active)
CC1CCCN(c2nc3c(S(=O)(=O)c4ccc(C(C)C)cc4)nnn3c3ccsc23)C1 (stereo unspecified) | 20%
O=C(Nc1cc(C(F)(F)F)ccc1Cl)c1nc2ccccc2nc1N1CCCCC1 | 10.2%
COc1cccc(C(=O)NC2=NC(c3ccc(N(C)C)cc3)CC(=O)N2)c1 (stereo unspecified) | 1.4%
CCCCCC(=O)N1C[C@H](O)[C@@H](n2cc(COC(=O)c3ccccc3)nn2)C[C@@H]1c1ccc(C)cc1 | -7.72%

Structure (SMILES) | activity change, negative = inhibition
CC1=C(C)CC(C(=O)NC(C)CCc2ccccc2)C(C(=O)O)C1 (stereo unspecified) | 16.1%
CC12CCC(C(=O)N(NC(=O)c3ccccc3O)C1=O)C2(C)C (stereo unspecified) | -81.2% (active)
Cc1ccsc1CN(C(=O)c1oc2ccc(Br)cc2c1C)C1CCS(=O)(=O)C1 (stereo unspecified) | 30.1%
Cc1cc(C(=O)OCC(=O)c2c(N)n(C)c(=O)n(C)c2=O)c(C)o1 | -20.6%
CC(=O)Nc1ccc(NC(=O)CSc2nnc(C3CC3)n2-c2ccccc2)cc1 | 0%
COc1cc(NC(=O)c2noc3c2CSc2ccccc2-3)cc(OC)c1OC | 40.1%
CCc1ccc(C(=O)CC2(O)C(=O)N(CCc3ccccc3)c3ccc(Br)cc32)cc1 (stereo unspecified) | -104% (active)
COc1cccc2c1cc1c(=O)n(CC(=O)N3CCN(c4cccc(Cl)c4)CC3)nc(C)n12 | 50.4%
O=S(=O)(NCC(c1ccccc1)N1CCc2ccccc21)c1ccccc1 (stereo unspecified) | 1.26%
CC(C)=CCCC(C)CN1CCC(n2nccc2NC(=O)c2ccccc2)CC1 (stereo unspecified) | -18.5%
COC(=O)c1c(C)oc(C)c1S(=O)(=O)NCc1ccc(Cl)cc1 | -3.12%
COc1ccccc1N1CCN(C(=O)c2ccc(NC3=NC4CS(=O)(=O)CC4S3)cc2)CC1 (stereo unspecified) | -1.18%
Cc1oc2cc3oc(=O)ccc3cc2c1C | 57.6%
O=Nc1c(O)cc(O)c2ccccc12 | 13.3%
CCOc1ccc(N(CC)C(=O)c2noc3c2COc2ccc(C)cc2-3)cc1 | -7.27%
COc1ccc(C2NC(=S)NC3=C2CCc2ccccc23)cc1OC (stereo unspecified) | -13.4%
Cc1nc2ccn(Cc3cccs3)c(=O)c2cc1C(=O)NCc1ccc(Cl)cc1 | 0.24%
C/C(N)=C(/C#N)C(=O)COC(=O)C1CCN(C(=O)c2ccc(Cl)cc2)CC1 | -65.3% (active)
COc1ccccc1N1CCN(C(=O)C2CCN(S(=O)(=O)c3c(C)noc3/C=C/c3ccc(C)cc3)CC2)CC1 | 1.7%
CCc1ccc2oc(-c3ccc(NC(=O)c4cc5ccccc5o4)cc3)nc2c1 | 37.7%
COc1ccc2c(CNCCc3ccccc3C)c(C(=O)O)n(Cc3ccccc3C)c2c1 | -9.03%
O=C(NC1CCN(Cc2ccccc2)CC1)c1cc(Br)c(Br)[nH]1 | -22.7%
CCc1cccc(NC(=O)CSc2nccn2C)c1 | 73.7%

Structure (SMILES) | activity change, negative = inhibition
O=C(Nc1cc(Cl)cc(Cl)c1)c1ccc2c(c1)N(Cc1cccc(Cl)c1)C(=O)c1ccccc1S2=O (stereo unspecified) | 16.5%
COc1ccccc1CNc1nccn(-c2ccc(F)cc2)c1=O | 18.6%
CCC(=O)N1CCc2cc(Br)c(S(=O)(=O)NCCN3CCCCC3CC)cc21 (stereo unspecified) | -8.58%
CCN(CC)S(=O)(=O)c1ccc(C(=O)N=c2sc3cccc(OC)c3n2C)cc1 | -2.8%
COc1cccc(-n2c(SCC(=O)NC3CCCCC3)nc3n[nH]c(C)c3c2=N)c1 | 28%
O=C(Nc1cc(Cl)ccc1N1CCOCC1)c1ccc(N2CCCC2=O)cc1 | -3.06%
CCCCCNC(=O)c1cccnc1SCC(=O)Nc1ccccc1OC | -9.93%
CCc1nnc(SCC(=O)Nc2cc(OC)ccc2OC)nc1CC | 0%
Cc1cc([N+](=O)[O-])nn1CC(=O)Nc1ccc(Cc2ccncc2)cc1 | -63.5% (active)
CCCCCn1c(=O)[nH]c2cc(C(=O)NCCN(C)CCCC)ccc2c1=O | -33.3%
CC(=O)Nc1ccc(NC(=O)COc2ccc(S(=O)(=O)NC(C)c3ccccc3)cc2)cc1 (stereo unspecified) | 28.7%
CCC(=O)N1CCc2cc(Br)cc(S(=O)(=O)CCC(=O)NCc3ccccc3OC)c21 | -3.98%
COc1cccc(C(=O)N2CCC(n3nccc3NC(=O)C3CCOC3)CC2)c1 (stereo unspecified) | -18.9%
COc1cc(/C=C(\C#N)C(=O)Nc2ccc3ccccc3c2)c([N+](=O)[O-])cc1OC | 16.2%
Cc1ccc(-n2nc3c(c2NC(=O)CCC2CCCCC2)CS(=O)C3)cc1 (stereo unspecified) | -68.2% (active)
CCOC(=O)c1c(S(=O)(=O)N2CCCC(C(=O)NCc3ccc(F)cc3)C2)c(C)n(CC)c1C (stereo unspecified) | -1.02%
Cc1c(NC(=O)C(C)(C)C)cccc1-c1nc2ccccc2s1 | 39.5%
COC(=O)c1ccc(S(=O)(=O)c2ccc(C(=O)OC)s2)s1 | 23.7%
COc1ccc(CNc2ncnc3ccccc23)cc1 | -91.4% (active)
CC[C@]1(O)CC2CN(CCc3c([nH]c4ccccc34)[C@@](C(=O)OC)(c3cc4c(cc3OC)N(C=O)[C@H]3[C@@](O)(C(=O)OC)[C@H](OC(C)=O)[C@]5(CC)C=CCN6CC[C@]43[C@@H]65)C2)C1 (stereo partly specified) | -100% (active)
CC(=O)C(C)n1cnc2scc(-c3ccc(C)cc3)c2c1=O (stereo unspecified) | -61% (active)
Cc1ccc(-c2nc(Cn3c(=O)cc(-c4ccccc4)c4c(C)nn(C)c43)c(C)o2)cc1 | -9.59%
NN=C(NN=Cc1ccccc1)c1ccccc1 | 49.5%

Structure (SMILES) | activity change, negative = inhibition
O=C(CCCN1C(=O)/C(=C/c2cccs2)SC1=S)Nc1ccc(O)cc1 | -92.8% (active)
COc1cc(C(=O)NCCc2csc3nc(-c4ccccc4C)nn23)cc(OC)c1OC | 7.41%
Cc1nc2ccccn2c(=O)c1NC(=O)c1c(F)cccc1F | -14.4%
Cc1cc(=O)oc(C)c1C(=O)Nc1cnc2ccccc2c1 | 38.4%
Cc1cccc(C(=O)N2c3nc(-c4ccco4)nn3C3(CCCCC3)[C@@H]3CCCC[C@@H]32)c1 | -17.9%
CCCOc1ccc(N2C(=O)CC(N(CCc3ccc(S(N)(=O)=O)cc3)C(C)=O)C2=O)cc1 (stereo unspecified) | 29.6%
O=C(CC1N=C2c3ccccc3N=C(SCc3ccc(F)cc3)N2C1=O)NCc1cccs1 (stereo unspecified) | 30.3%
CCOc1ccccc1NC(=O)C1CCCN(C(=O)Nc2ccccc2)C1 (stereo unspecified) | -21.6%
Cn1c(CN2CCOCC2)nc2cc(NC(=O)c3ccc(Cl)cc3)ccc21 | -84.5% (active)
Cc1cc(NC(=O)CCC(=O)N(c2cccc(F)c2)C(C(=O)NC2CCCC2)c2ccncc2)no1 (stereo unspecified) | -19.9%
N#Cc1ccc(C(=O)Nc2nc(-c3cccs3)c(C(=O)C(F)(F)F)s2)cc1 | -96.5% (active)
Cc1ccc(N2CCN(c3ccc([N+](=O)[O-])cn3)CC2)c(C)c1 | -6%
Cc1cc(-c2ccc(S(=O)(=O)N3CCc4ccccc4C3)s2)on1 | -77.4% (active)
COc1ccccc1N(CC(=O)N1CCCCC1)S(=O)(=O)c1ccccc1 | -0.178%
Cc1cc(C)n2nc(C(=O)Oc3ccc4c(c3)OCO4)nc2n1 | 12.7%
COc1ccccc1CN1CCC(CNC(=O)c2cnn(-c3cccc(Cl)c3)c2C2CCN(C(=O)OC(C)(C)C)CC2)CC1 | -108% (active)
O=C1CCCc2cc(S(=O)(=O)N3CCCC(C(=O)NCc4ccccc4)C3)ccc2N1 (stereo unspecified) | -3.71%
O=C(O)c1cc2c(cc1NC(=O)c1c(F)cccc1Cl)OCCCO2 | -29.4%
CC1Cc2ccccc2N1CC(=O)Nc1ccc(S(N)(=O)=O)cc1 (stereo unspecified) | -32.9%
CCOc1ccc(C(=O)NCC(=O)N2CCCCCCC2)cc1OCC | -11.3%
Cc1ccc(C(=O)Nc2c(C(=O)NC(C)(C)C)oc3ccccc23)cc1 | -18.8%
O=C(CSc1oc(-c2ccco2)nc1S(=O)(=O)c1ccccc1)c1ccc(Cl)cc1 | -17.5%
